Values joined by “and” are separate entries in the source; they are usually repeats but may differ in a detail not shown here. Identical values can stand only once. Inconclusive results are not listed. A number with no mark means an inactive call. Active and inactive are the calls of the source. Calls come from the whole dose curve; as a rule, active = well fitted cell-killing curve with a large enough effect; inconclusive = small, poorly fitted or top-dose-only effect, or effect the other way; inactive = flat fitted curve, though single readings scatter.
% is set by controls: 0 for no effect and ±100 for the full control effect; potency is the fitted concentration of half-maximal effect.

A short description of this assay: qHTS assay for cell viability of HEK293 cells (AID 743288). Note: nearly all actives have a fitted effect of over 50% in size. The following applies: ATP luminescence (CellTiter-Glo), 18 h; max response: hits give low values. The source says:
National Center for Advancing Translational Sciences [NCATS]
NIH Chemical Genomics Center [NCGC]
U.S. Environmental Protection Agency [EPA]
National Institutes of Environmental Health Sciences [NIEHS]
National Toxicology Program [NTP]
U.S. Food and Drug Administration [FDA]
The CellTiter-Glo Luminescent Cell Viability Assay (Promega, Madison, WI) is a homogeneous method to determine the number of viable cells in culture based on quantitation of the ATP present, which signals the presence of metabolically active cells. This cell viability assay was used to screen environmental chemicals in the Hek293 cell line.
Tox21 Assay Protocol Summary:
Cell viability after compound treatment was measured using a luciferase-coupled ATP quantitation assay (CellTiter-Glo viability assay, Promega, Madison, WI) in parental HEK293 cells. Total intracellular ATP content corresponds to the number of metabolically competent cells after compound treatment. The cells were dispensed at 2,000 cells/5 uL/well in 1,536-well white/solid bottom assay plates using a Flying Reagent Dispenser (Aurora Discovery, San Diego, CA). The cells were incubated a minimum of 5 h at 37 C, followed by the addition of 23 nL of compounds dissolved in DMSO, positive controls or DMSO only using a pintool work station (Kalypsys, San Diego, CA). The assay plates were incubated for 18 h at 37 C, followed by the addition of 5 uL/well of CellTiter-Glo reagent. After 30 min incubation at room temperature, the luminescence intensity of the plates was measured using a ViewLux plate reader (PerkinElmer, Shelton, CT).
A general note: qHTS replaces the single test concentration by a dilution series.
`NCCN`: the max response is -4.96%.
On the same count and under the same terms, under `C[C@H](CCC(=O)O)[C@H]1CC[C@H]2[C@@H]3CC[C@@H]4C[C@H](O)CC[C@]4(C)[C@H]3C[C@H](O)[C@]12C` stands 3.72%; under `C=C(C)C1CC=C(C)CC1` (stereo not given), -3.42% and -10.2%.
For the molecule `Cc1ccc(S(=O)(=O)NCl)cc1`, the max response was -7.16%.
Same read-out and setting: under `CO/N=C(/C(=O)N[C@@H]1C(=O)N2C(C(=O)O)=C(COC(N)=O)CS[C@H]12)c1ccco1` stands 2.57%.
Same read-out and setting: the result for `CCCCC` reads -0.392%.
For the molecule `NC(N)=O`, the max response was 0.964%.
Regarding `C[Si](C)(C)O[Si](C)(C)C`, the max response was -0.467%.
As to `O=c1n(CC2CO2)c(=O)n(CC2CO2)c(=O)n1CC1CO1` (stereo not given), the max response is -25.2% and -21.7%.
On the same count and under the same terms, the result for `CC[C@H]1OC(=O)[C@H](C)[C@@H](O[C@H]2C[C@@](C)(OC)[C@@H](O)[C@H](C)O2)[C@H](C)[C@@H](O[C@@H]2O[C@H](C)C[C@H](N(C)C)[C@H]2O)[C@](C)(O)C[C@@H](C)CN(C)[C@H](C)[C@@H](O)[C@]1(C)O` reads -7.47%; that for `OCc1ccccc1`, 7.92%; that for `O.O.O.O.O.O.O.O=S(=O)([O-])[O-].[Co+2]`, 1.41%.
Same read-out and setting: the result for `OCl` reads -19.9%; that for `CCCCC(CC)COS(=O)(=O)O` (stereo not given), 8.79%; that for `Nc1ccc(N=Nc2ccccc2)c(N)n1`, -23.5% and -25.3%.
Turning to `O=C(OCc1ccccc1)c1ccc(O)cc1`, the max response is -7.01%.
On the same count and under the same terms, under `Cc1ncc[nH]1` stands -10.6%.
As to `NCCO/C=C/[C@H](N)C(=O)O`, the max response is -5.56%.
The same measure, in the same setting: under `CCCCCCCCCCCCCCCCCC(=O)OC[C@@H](O)[C@H]1OC[C@H](O)[C@H]1O` stands -11.8%.
`CC(C)(C)CC(C)(C)c1ccc(OCCO)cc1`: the max response was -25.1%.
Turning to `OC[C@H]1O[C@@](CO)(O[C@H]2O[C@H](CO)[C@@H](O)[C@H](O)[C@H]2O)[C@@H](O)[C@@H]1O`, the max response is -4.31%.
Still for that read-out and setting: under `C=CC(C)(O)CC/C=C(\C)CCC=C(C)C` (stereo not given) stands -7.81%; under `CC1=CC(=O)NS(=O)(=O)O1`, -5.77% and -0.759%; under `c1ccc2ccccc2c1`, -14.2% and 4.14%.
On the same count and under the same terms, the result for `CO[C@@H]1[C@H](OC(=O)/C=C/C=C/C=C/C=C/C(=O)O)CC[C@]2(CO2)[C@H]1[C@@]1(C)O[C@@H]1CC=C(C)C` reads -10.5%; that for `COC(=O)c1ccccc1O`, -4.62% and -2.27%.
On to `CO`, for which the max response is 1.36%.
On the same count and under the same terms, the result for `CCCCO` reads 11.1% and -7.83%; that for `OCC(O)CO`, 1.91% and -2.54%.
The same measure, in the same setting: the result for `CC(C)O` reads -16.4%; that for `OB(O)O`, -3.91% and 5.45%; that for `Nc1ncnc2c1ncn2[C@H]1CC[C@@H](CO)O1`, -8.27% and 0.717%.
Same read-out and setting: the result for `C[C@H](CCC(=O)O)[C@H]1CC[C@H]2[C@@H]3[C@H](O)C[C@@H]4C[C@H](O)CC[C@]4(C)[C@H]3C[C@H](O)[C@]12C` reads -4.94%; that for `O=P(O)(O)O`, -7.47%; that for `CC1=CCC2CC1C2(C)C` (stereo not given), -5.13%.
Turning to `CCOC(C)OCC`, the max response was 7.3%.
For the molecule `OC[C@H]1O[C@@H]2O[C@H]3[C@H](O)[C@@H](O)[C@@H](O[C@H]4[C@H](O)[C@@H](O)[C@@H](O[C@H]5[C@H](O)[C@@H](O)[C@@H](O[C@H]6[C@H](O)[C@@H](O)[C@@H](O[C@H]7[C@H](O)[C@@H](O)[C@@H](O[C@H]1[C@H](O)[C@H]2O)O[C@@H]7CO)O[C@@H]6CO)O[C@@H]5CO)O[C@@H]4CO)O[C@@H]3CO`, the max response was -12.8% and 1.56%.
The same measure, in the same setting: the result for `CC(C)CCC[C@@H](C)[C@H]1CC[C@H]2[C@@H]3CC=C4C[C@@H](O)CC[C@]4(C)[C@H]3CC[C@]12C` reads -8.56%.
`C[C@H]1O[C@@H](O[C@H]2[C@@H](O)C[C@H](O[C@H]3[C@@H](O)C[C@H](O[C@H]4CC[C@@]5(C)[C@H](CC[C@@H]6[C@@H]5C[C@@H](O)[C@]5(C)[C@@H](C7=CC(=O)OC7)CC[C@]65O)C4)O[C@@H]3C)O[C@@H]2C)C[C@H](O)[C@@H]1O`: the Potency was 126 nM (active) and 50.1 nM (active).
On to `CC(C)[C@@H]1CC[C@@H](C)C[C@H]1O`, for which the max response was -12.7%.

These data come from PubChem BioAssay (NCATS).
